According to publication PMC6602471:
Over roughly 1,300 sequences, “log fluorescence intensity” has its median near 8.9; the highest 2% begin near 13. Only a selection was taken, and the highest values are over-represented in it overall.

These sequences were tested against T1, ELK1 (Homo sapiens, UniProt P19419 1-428) (assay: custom PBM; custom protein-binding microarray; buffer, salt, pH and temperature not stated; high values mean tight binding). Settings: dsDNA, one strand shown.
T1 sequence: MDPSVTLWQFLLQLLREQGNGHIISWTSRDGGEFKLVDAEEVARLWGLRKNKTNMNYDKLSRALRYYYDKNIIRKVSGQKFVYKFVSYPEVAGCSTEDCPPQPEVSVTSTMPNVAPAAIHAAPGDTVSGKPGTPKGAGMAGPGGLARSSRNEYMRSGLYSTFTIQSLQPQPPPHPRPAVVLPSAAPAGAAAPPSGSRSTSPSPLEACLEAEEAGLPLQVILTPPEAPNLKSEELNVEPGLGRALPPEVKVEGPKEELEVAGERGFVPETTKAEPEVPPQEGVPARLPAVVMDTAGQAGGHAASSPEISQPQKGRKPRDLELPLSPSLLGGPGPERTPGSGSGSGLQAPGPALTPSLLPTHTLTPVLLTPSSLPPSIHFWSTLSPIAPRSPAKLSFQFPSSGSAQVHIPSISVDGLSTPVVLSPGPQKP

How did the binding signal turn out when “CGGAAGTGTCGTAAACGTCGGATATCCGGGTCTTCTGTCTTGATTCGCTTGACGCTGCTG” was run?
Its binding signal is 11.9 log fluorescence intensity.

With “CTGGGACTTGACCCAACTCTGCCGCGTGGGTCGTTTGTCTTGATTCGCTTGACGCTGCTG” as the sequence, how does the binding signal read?
The binding signal was 8.91 log fluorescence intensity.

How did the binding signal turn out when “CGGAAGTGTCGTAAACGTCGGATATCCGGTTCATCTGTCTTGATTCGCTTGACGCTGCTG” was run?
Its binding signal is 12.6 log fluorescence intensity.

For “CGGAAGTGTCGTAAACGTCGGATATCCGGTTCTTCTGTCTTGATTCGCTTGACGCTGCTG”, which binding signal is on record?
The binding signal was 12.4 log fluorescence intensity.

With “GCTGCTGCGGTGCCTACCCCACCGGATGTGACCCCGGTCTTGATTCGCTTGACGCTGCTG” as the sequence, how does the binding signal read?
The binding signal was 10.3 log fluorescence intensity.

Which binding signal does the source give for “GCTGCTGCGGTGCTTACCCCACCGGATGTGACCCCGGTCTTGATTCGCTTGACGCTGCTG” here?
The binding signal was 10.2 log fluorescence intensity.

For “TACTGACTTATATATGCGAATGCACATGATTAGACCGTCTTGATTCGCTTGACGCTGCTG”, which binding signal is on record?
Its binding signal is 9 log fluorescence intensity.

For “GTGTATAGGATCCCATCCAACACACGTGTTAATATGGTCTTGATTCGCTTGACGCTGCTG”, which binding signal is on record?
Its binding signal is 8.92 log fluorescence intensity.

With “CGGAAGTGTCGTAAACGTCGGATATCCGGTTGTTCTGTCTTGATTCGCTTGACGCTGCTG” as the sequence, how does the binding signal read?
The binding signal was 12.5 log fluorescence intensity.

With “TGTCGGGTAAGGGAATGTAGATCACGTGGATGAAAAGTCTTGATTCGCTTGACGCTGCTG” as the sequence, how does the binding signal read?
The binding signal was 8.97 log fluorescence intensity.

How did the binding signal turn out when “CGGGGACTTGACCCAACTCTGCCACGTGGGTCGTTTGTCTTGATTCGCTTGACGCTGCTG” was run?
Its binding signal is 8.96 log fluorescence intensity.

Which binding signal does the source give for “CAGCATAGGACTTCTTCCCTGAAGCAGTTGATAACCGTCTTGATTCGCTTGACGCTGCTG” here?
The binding signal was 8.98 log fluorescence intensity.

Which binding signal does the source give for “TCCGGCTACAAGCTCCACCCACTTCAGGCCTTGTAGGTCTTGATTCGCTTGACGCTGCTG” here?
Its binding signal is 8.93 log fluorescence intensity.

Which binding signal does the source give for “CGGAAGTGTCATAAACGTCGGATATCCGGTTCTTCTGTCTTGATTCGCTTGACGCTGCTG” here?
The binding signal was 12.1 log fluorescence intensity.

With “TAAAGGGAAGACGGTTGTGGTACTTCCGGGTATTAAGTCTTGATTCGCTTGACGCTGCTG” as the sequence, how does the binding signal read?
The binding signal was 12 log fluorescence intensity.

With “CGGAAGTGTCGTAAACGCCGGATATCCGGTTCTTCTGTCTTGATTCGCTTGACGCTGCTG” as the sequence, how does the binding signal read?
Its binding signal is 13.3 log fluorescence intensity.

For “TAAAGGGAAGGCGGTTGTGGTAGTTCCGGGTATTAAGTCTTGATTCGCTTGACGCTGCTG”, which binding signal is on record?
The binding signal was 11.5 log fluorescence intensity.

With “TGTCGGGTAAGGGAATGTAGATCACGTGAATGATAAGTCTTGATTCGCTTGACGCTGCTG” as the sequence, how does the binding signal read?
Its binding signal is 9.11 log fluorescence intensity.

“CGGAAGTGTCGTAAACGTCCGATATCCGGTTCTTCTGTCTTGATTCGCTTGACGCTGCTG” was tested. Which binding signal did it give?
Its binding signal is 12.3 log fluorescence intensity.

With “GTGTATAGGATCCCATCCCACACACGTGTTAAAATGGTCTTGATTCGCTTGACGCTGCTG” as the sequence, how does the binding signal read?
The binding signal was 9.07 log fluorescence intensity.

For “CGGAATTGTCGTAAACGTCGGATATCCGGTTCTTCTGTCTTGATTCGCTTGACGCTGCTG”, which binding signal is on record?
Its binding signal is 12.8 log fluorescence intensity.

With “GTGTATAGGATCCCATCCAACACACGTGATAAAATGGTCTTGATTCGCTTGACGCTGCTG” as the sequence, how does the binding signal read?
Its binding signal is 8.94 log fluorescence intensity.

How did the binding signal turn out when “CAGTATAGGACTTCTTCCCTGAAGCAATTGATAACCGTCTTGATTCGCTTGACGCTGCTG” was run?
Its binding signal is 8.93 log fluorescence intensity.

Which binding signal does the source give for “GGAAAAAGGCCCAGGGTAACACAGGAAGTGGGCTTAGTCTTGATTCGCTTGACGCTGCTG” here?
Its binding signal is 9.55 log fluorescence intensity.

For “CGGAAGTGTCGTAAACGTCGGATATCCGGTTCTGCTGTCTTGATTCGCTTGACGCTGCTG”, which binding signal is on record?
Its binding signal is 12.5 log fluorescence intensity.

“CGGAAGTGTAGTAAACGTCGGATATCCGGTTCTTCTGTCTTGATTCGCTTGACGCTGCTG” was tested. Which binding signal did it give?
Its binding signal is 12.1 log fluorescence intensity.

“CTGGGACTTGACCCAACTCTGCCACGTGGGCCGTTTGTCTTGATTCGCTTGACGCTGCTG” was tested. Which binding signal did it give?
Its binding signal is 9.05 log fluorescence intensity.
